± gives the standard deviation of the averaged measurements.
Tests used:
Details in all cases: concentration: 10 µM; 24 h
[1] = tested on: HCC1569; assay: cell number relative to DMSO (% of DMSO); higher = more cells (less growth inhibition / toxicity)
Procedure, shortened: (§1)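 After 24 h at 37 °C with compounds at 10 µM, in triplicate, HCC1569 and TDF cells were fixed with 3.7% formaldehyde. Immunostaining used a rabbit anti-H1.0 antibody and an AlexaFluor 647 secondary, with DAPI, and six fields per well were imaged at ×10. H1.0 nuclear intensity or cell number is presented as percent of the plate control, from the median of replicates, with HCC1569 values smoothed for positional effects.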

[2] = tested on: TDF; assay: as above
Procedure, shortened: as §1

[3] = tested on: TDF; assay: H1.0 immunofluorescence intensity relative to DMSO (% of DMSO); higher = stronger H1.0 induction, active = 120 or more
Procedure, shortened: as §1

[4] = tested on: HCC1569; assay: H1.0 immunofluorescence intensity relative to DMSO (% of DMSO); higher = stronger H1.0 induction, active = 140 or more
Procedure, shortened: as §1
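Throughout, for H1.0 immunofluorescence intensity relative to DMSO: TDF is a line of transformed human dermal fibroblasts of mesenchymal origin.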
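Throughout, for cell number relative to DMSO: TDF denotes transformed human dermal fibroblasts of mesenchymal origin.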

| Structure (SMILES) | cell number [1] | cell number [2] | H1.0 immunofluorescence intensity [3] | H1.0 immunofluorescence intensity [4] |
| --- | --- | --- | --- | --- |
| Cl.Cn1ccc2cc3c(cc21)CCN3C(=O)Nc1cccnc1 | 101 | 112 | 87.9 (inactive) | 100 (inactive) |
| CN1CCN(c2nc3cc(C(F)(F)F)ccc3n3cccc23)CC1.O=C(O)C=CC(=O)O | 99.3 | 104 | 103 (inactive) | 113 (inactive) |
| CC(O)C1C(=O)N2C(C(=O)O)=C(SCCN=CN)CC12 (stereo not given) [Imipenem] | 111 | 109 | 97.1 (inactive) | 102 (inactive) |
| O=C(Nc1cccc(C(=O)Nc2ccc(S(=O)(=O)[O-])c3cc(S(=O)(=O)[O-])cc(S(=O)(=O)[O-])c23)c1)Nc1cccc(C(=O)Nc2ccc(S(=O)(=O)[O-])c3cc(S(=O)(=O)[O-])cc(S(=O)(=O)[O-])c23)c1.[Na+].[Na+].[Na+].[Na+].[Na+].[Na+] | 102 | 110 | 93.4 (inactive) | 96 (inactive) |
| O=C(O)CCCC=CCC1C(O)CC(F)C1C=CC(O)C1Cc2ccccc2C1 (stereo not given) | 103 | 103 | 91.9 (inactive) | 97.3 (inactive) |
| O=C(NOCC1CC1)c1ccc(F)c(F)c1Nc1ccc(I)cc1Cl | 77.6 | 71 | 93.3 (inactive) | 116 (inactive) |
| CC(=O)C1CCC2C3CCC4=CC(=O)CCC4(C)C3CCC12C (stereo not given) [Progesterone] | 101.3 ± 0.57 | 99.1 ± 7.3 | 95.9 (inactive) | 102 (inactive) |
| CC(C)(C)NC(=O)C1CCC2C3CCC4NC(=O)C=CC4(C)C3CCC12C (stereo not given) [Finasteride] | 102 | 97.4 | 95.4 (inactive) | 108 (inactive) |
| COc1ccc(S(=O)(=O)Nc2nc(-c3cccc([N+](=O)[O-])c3)c(CN3CCCCC3)s2)cc1OC | 101 | 98.9 | 89.5 (inactive) | 110 (inactive) |
| O=C(O)c1cc(N(Cc2ccccc2O)Cc2ccccc2O)ccc1O [Lavendustin B] | 102 | 95.2 | 94.5 (inactive) | 93.1 (inactive) |
| CCCCCCC=CC=CCCCCCCCC(=O)O [(9Z,11E)-Octadecadienoic acid] | 97.6 | 106 | 99.8 (inactive) | 100 (inactive) |
| O=C(Nc1cccc(Nc2cc(Nc3cccc(C(F)(F)F)c3)ncn2)c1)C1CC1 [EGFR Inhibitor] | 54.7 | 8.22 | 178 (active) | 186 (active) |
| NC/C=C\C(=O)O [cis-4-Aminocrotonic acid] | 105 | 100 | 98.3 (inactive) | 88.1 (inactive) |
| Br.Oc1ccc(C2CNCc3sccc32)cc1O (stereo not given) | 100 | 96.3 | 94.4 (inactive) | 112 (inactive) |
| CC(C)(Sc1ccc(CCN(CCCCC2CCCCC2)C(=O)NC2CCCCC2)cc1)C(=O)O | 101 | 107 | 95.7 (inactive) | 87.6 (inactive) |
| OC1(c2ccc(Cl)cc2)CCN(Cc2c[nH]c3ccccc23)CC1 | 94.6 | 93 | 106 (inactive) | 103 (inactive) |
| CC(=O)SCC[N+](C)(C)C.[Cl-] [Acetylthiocholine chloride] | 102 | 111 | 89.2 (inactive) | 92.5 (inactive) |
| CC12C=CC(=O)C=C1CCC1C3CC(O)C(O)(C(=O)CO)C3(C)CC(O)C12F (stereo not given) [Triamcinolone] | 97.5 ± 4.1 | 105 ± 9.9 | 86.8 (inactive) | 117 (inactive) |
| CC12C=CC(=O)C=C1CCC1C2C(=O)CC2(C)C1CCC2(O)C(=O)CO (stereo not given) [Prednisone] | 101 | 106 | 86.2 (inactive) | 122 (inactive) |
| C1COC(NC(C2CC2)C2CC2)=N1 [Rilmenidine hemifumarate] | 95.7 | 108 | 89.5 (inactive) | 107 (inactive) |
| Cl.O=C(NCCCCN1CCN(c2cccc(Cl)c2Cl)CC1)c1ccc2c(c1)Cc1ccccc1-2 | 93.5 | 98.2 | 96.4 (inactive) | 116 (inactive) |
| COc1cccc2c1C1CN(CCCCn3c(=O)[nH]c4c(sc5ncc(-c6ccccc6)nc54)c3=O)CC1CO2.Cl (stereo not given) [Fiduxosin hydrochloride] | 88.8 | 103 | 102 (inactive) | 116 (inactive) |
| O=c1c(O)c(-c2cc(O)c(O)c(O)c2)oc2cc(O)cc(O)c12 [Myricetin] | 102 ± 3.7 | 101 ± 3.9 | 88.4 (inactive) | 91.7 (inactive) |
| CCC=CCC=CCC=CCC=CCC=CCCCC(=O)O [Eicosapentaenoic acid] | 106 ± 9.9 | 103.8 ± 0.71 | 103 (inactive) | 99.1 (inactive) |
| NCC1OC(OC2C(N)CC(N)C(OC3OC(CO)C(O)C(N)C3O)C2O)C(N)CC1O (stereo not given) [Tobramycin (free base)] | 103 | 102 | 107 (inactive) | 106 (inactive) |

| Structure (SMILES) | cell number [1] | cell number [2] | H1.0 immunofluorescence intensity [3] | H1.0 immunofluorescence intensity [4] |
| --- | --- | --- | --- | --- |
| NCC1OC(OC2C(N)CC(N)C(OC3OC(CO)C(O)C(N)C3O)C2O)C(O)C(O)C1O.O=S(=O)(O)O (stereo not given) [Kanamycin sulfate] | 99.5 | 106 | 99.3 (inactive) | 90.1 (inactive) |
| Cl.NCC(O)C1CCCCCCC1 (stereo not given) [2-Cyclooctyl-2-hydroxyethylamine hydrochloride] | 101 | 103 | 97.1 (inactive) | 92.8 (inactive) |
| CC1(C)C2CCC1(C(=O)O)C(=O)C2 (stereo not given) [Ketopinic acid] | 103 | 102 | 99.7 (inactive) | 88.3 (inactive) |
| COc1cc2nccc(Oc3ccc(NC(=O)NC4CC4)c(Cl)c3)c2cc1C(N)=O | 83.8 | 94.9 | 89.2 (inactive) | 122 (inactive) |
| O=c1[nH]c2cc([N+](=O)[O-])c([N+](=O)[O-])cc2[nH]c1=O | 105 | 111 | 91.9 (inactive) | 91.4 (inactive) |
| NS(=O)(=O)c1cc2c(cc1Cl)NC(C1CC3C=CC1C3)NS2(=O)=O (stereo not given) [Cyclothiazide] | 100 | 105 | 111 (inactive) | 99.5 (inactive) |
| CN1CCN(c2c(F)cc3c(=O)c(C(=O)O)cn4c3c2SCC4)CC1 [Rufloxacin] | 107 | 94.7 | 100 (inactive) | 95.2 (inactive) |
| O=C(O)c1cc(=O)c2c(Cl)cc(Cl)cc2[nH]1 [5,7-Dichlorokynurenic acid] | 102 | 98.6 | 95.2 (inactive) | 95.9 (inactive) |
| Cc1ccc(-c2cc(C(F)(F)F)nn2-c2ccc(S(N)(=O)=O)cc2)cc1 [Celecoxib] | 97.7 | 103 | 99.1 (inactive) | 106 (inactive) |
| Br.C=CCN1CCc2c(cc(O)c(O)c2Br)C(c2ccccc2)C1 (stereo not drawn) [R(+)-6-Bromo-APB hydrobromide] | 89.1 | 87.2 | 89.7 (inactive) | 99.2 (inactive) |
| CN(C)c1ccc(O)c2c1CC1CC3C(N(C)C)C(=O)C(C(N)=O)=C(O)C3(O)C(=O)C1=C2O.Cl (stereo not given) | 99.2 | 96.9 | 95.5 (inactive) | 91.5 (inactive) |
| O=c1ccc2cc3ccoc3cc2o1 [7H-furo[3,2-g]chromen-7-one] | 96.4 | 105 | 90.3 (inactive) | 93.5 (inactive) |
| C#Cc1cccc(Nc2ncnc3cc(OCCOC)c(OCCOC)cc23)c1 [Erlotinib] | 94.8 ± 8 | 94.5 ± 3.9 | 91.3 (inactive) | 108 (inactive) |
| CCCCCCC=CCCCCCCCCCC(=O)O [11(Z)-Octadecenoic acid] | 99.8 | 101 | 112 (inactive) | 105 (inactive) |
| CON=C(C(=O)NC1C(=O)N2C(C(=O)O)=C(COC(C)=O)CSC12)c1csc(N)n1 (stereo not given) [Cefotaxime Acid] | 107 | 99.1 | 96.3 (inactive) | 103 (inactive) |
| CCC(=C(c1ccccc1)c1ccc(OCCN(C)C)cc1)c1ccccc1.O=C(O)CC(O)(CC(=O)O)C(=O)O [Tamoxifen citrate] | 85.2 | 95.2 | 115 (inactive) | 146 (active) |
| C[C@H](C#Cc1ccc(Cc2ccc(F)cc2)s1)N(O)C(N)=O | 98 | 92 | 100 (inactive) | 99.7 (inactive) |
| CC(C)(C)NCC(O)c1cc(O)cc(O)c1.CC(C)(C)NCC(O)c1cc(O)cc(O)c1.O=S(=O)(O)O (stereo not given) [Terbutaline hemisulfate] | 106 | 105 | 92.8 (inactive) | 97 (inactive) |
| CCNC(=O)N1CCN(CCCC(c2ccc(F)cc2)c2ccc(F)cc2)CC1.Cl [Amperozide hydrochloride] | 94.2 | 95.8 | 97 (inactive) | 99 (inactive) |
| CCCCC1C(=O)N(c2ccccc2)N(c2ccccc2)C1=O [Phenylbutazone] | 101 ± 1.3 | 106 ± 10 | 93.7 (inactive) | 97.5 (inactive) |
| NS(=O)(=O)c1cc(C(=O)O)c(NCc2ccco2)cc1Cl [Furosemide] | 101 ± 1.2 | 110 ± 1.9 | 91 (inactive) | 100 (inactive) |
| CN(C)CC(C)(C)CNc1nn2c(-c3ccccc3)nnc2cc1C1CCC1 | 101 | 103 | 99.9 (inactive) | 92.2 (inactive) |
| CCCCCC=CCC=CCC=CCCCCCCC(=O)O [8(Z), 11(Z), 14(Z)-Eicosatrienoic Acid] | 97.9 | 101 | 97.9 (inactive) | 98.7 (inactive) |
| CNC(=C[N+](=O)[O-])NCCSCc1ccc(CN(C)C)o1.Cl [Ranitidine hydrochloride] | 101 | 113 | 91.6 (inactive) | 85.1 (inactive) |
| O=C(NC1CCNCC1)c1[nH]ncc1NC(=O)c1c(Cl)cccc1Cl | 53.5 | 31.9 | 131 (active) | 117 (inactive) |

From the supplement of paper PMC7156485
